From PubChem BioAssay AID651595 (National Center for Advancing Translational Sciences (NCATS), 2012)
Screen size: about 1,100 compounds; fewer than 10 were called active. Not shown: some 6% with an inconclusive outcome. A selection follows. Unmarked numbers belong to inactive results. Calls come from the whole dose curve; as a rule, active = well fitted cell-killing curve with a large enough effect; inconclusive = small, poorly fitted or top-dose-only effect; inactive = flat fitted curve, though single readings scatter.

Test: qHTS of Nrf2 Activators: Hit Validation in Cytotox Assay;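 note: compound exposure lasted 24 hours before the ATP readout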; for activity change, negative = cytotoxicity: 0% is about no effect
Details: Cell viability counter-screen for Nrf2 activator hits; series mostly up to 46.1 µM; activity change, negative = cytotoxicity: at the top concentration
Source text: Many diseases have some form of oxidative stress injury and ties to inflammation, causing a host of problems for the patient. The antioxidant response element (ARE) plays an important role in alleviating the harmful effects of oxidative stress. The antioxidant response element (ARE) is a transcriptional regulatory element involved in the activation of genes coding for a number of antioxidant proteins and detoxifying enzymes. These enzymes work in concert to protect tissues from oxidative insults and chemical toxicities in human hepatocytes and immune cells. The protective effects of ARE activation are primarily triggered through Nrf2 (NF-E2-related factor) binding to and activating AREs. It is known that Nrf2 controls the production of over 250 antioxidant and detoxification proteins (Hu et al., 2006), thereby protecting tissues by increasing cellular antioxidant content and suppressing inflammatory signaling pathways. The transcription factor Nrf2 is a central link between oxidative chemicals, such as phenolic antioxidants and electrophilic compounds, and the activation of ARE. Nrf2 levels are constitutively low as a consequence of its interaction with Keap1, which targets its degradation (Zipper and Mulcahy, 2002). Electrophiles react with key cysteine residues in Keap1, releasing Nrf2 and allowing its translocation to the nucleus. Once within the nucleus, Nrf2 complexes with coactivators such as p300, and binds to the AREs to induce gene transcription of cytoprotective enzymes, resulting in the prevention of toxicity. Activation of Nrf2 protects tissues by increasing cellular antioxidant content and suppressing inflammatory signaling pathways. Identifying novel and potent Nrf2 activators by using the AREc32 cell line to detect ARE activation by small molecules will lead to the identification and development of probes to study protective pathways in multiple tissues. These specific probes are essential to study the ARE pathway, and eventually to determine whether this pathway does activate genes that could protect against a host of diseases, including cardiovascular diseases, obesity, diabetes, Alzheimer's, and Parkinson's disease.
This project's aim is to identify novel and potent Nrf2 activators by using the AREc32 cell line to detect ARE activation by small molecules, which will lead to the identification and development of probes to study the ARE pathway. Cytotoxic compounds are flagged as active, and inactivity is desired in this assay.
NIH Chemical Genomics Center [NCGC]
NIH Molecular Libraries Probe Centers Network [MLPCN]
Assay Submitter (PI): Curtis Klaassen, University of Kansas Medical Center
Cell viability after compound treatment was measured using a luciferase-coupled ATP quantitation assay (CellTiter-Glo, Promega) in AREc32_fluc cells. The change of intracellular ATP content indicates the number of metabolically competent cells after compound treatment. AREc32_fluc cells were harvested from T225 flask and resuspended in phenol red free OPTI-MEM medium with 5% FBS. Then 5 microL of 200,000 cells/ml resuspended cells was dispensed into each well of white, solid bottom, 1536-well tissue culture-treated plates using a Multidrop Combi dispenser. After overnight culture at 37 degrees C with 5% CO2, a total of 23 nL of compounds at 7 selected concentrations from the cherry pick or positive control (40 uM stock of CDDO-IM and 2 mM of tBHQ) in DMSO was transferred to each well of the assay plate using a pintool (Kalypsys, San Diego, CA), and the plates were further incubated at 37 degrees C with 5% CO2 for 24 hours. After that, 4 microL of CellTilter-GloTM luminescent substrate mix (Promega) was added to each well. The plate was incubated at room temperature for 30 minutes. The plates were measured on a ViewLux plate reader (PerkinElmer) with clear filter.
Potency is the fitted concentration of half-maximal effect.

| SMILES | activity change, negative = cytotoxicity [%] | Potency |
| --- | --- | --- |
| COc1ccc2oc3cc(Cl)ccc3c(=O)c2c1 | -1.78 | – |
| COc1ccc(Cl)cc1C(=O)O/N=C(\N)c1ccccn1 | -3.19 | – |
| Cc1cc(C)c2c(N)c(C(=O)c3ccc(Br)cc3)oc2n1 | -19.8 | – |
| Brc1ccc(-c2csc(N/N=C/c3ccco3)n2)cc1 | 8.79 | – |
| COC(=O)c1c(NC(=O)/C=C/C(=O)O)sc(C)c1-c1ccc(C(C)C)cc1 | -2.1 | – |
| C=C(NC(=O)C(=C)NC(=O)c1csc(C2=NC3c4csc(n4)C4NC(=O)c5csc(n5)C(C(C)(O)C(C)O)NC(=O)C5CSC(=N5)/C(=C/C)NC(=O)C(C(C)O)NC(=O)c5csc(n5)C3(CC2)NC(=O)C(C)NC(=O)C(=C)NC(=O)C(=C)NC(=O)C(C(C)C)NC2C=Cc3c(C(C)O)cc(nc3C2O)C(=O)OC4C)n1)C(N)=O (centres undefined) | -14.5 | – |
| O=C(Nc1cc2nn(-c3ccccc3)nc2cc1Cl)c1ccco1 | 5.66 | – |
| CC(=O)Nc1ccc(N=Nc2ccccc2)cc1[N+](=O)[O-] | -3.62 | – |
| CC(C)c1ccc(NC(=O)c2sccc2-n2cccc2)cc1 | -13.6 | – |
| O=C(Nc1nc2ccc(F)cc2s1)c1ccc([N+](=O)[O-])o1 | -20.4 | – |
| Cc1ccc(NC(=O)COCc2cc(-c3cccs3)on2)cc1Cl | 5.1 | – |
| O=C(Nc1ccccn1)c1csc2c1CCCC2 | -2.81 | – |
| Cc1ccc(-c2cc(C(F)(F)F)c(C#N)c(SCCC#N)n2)o1 | 6.99 | – |
| COc1ccc(-c2nnc3c4ccccc4c(C)nn23)cc1 | 4.5 | – |
| O=C(Nc1ccccc1)N1CCn2c1nc1ccccc12 | 2.76 | – |
| N#CC1CC(c2ccccc2)=NN1c1ccccc1[N+](=O)[O-] (centres undefined) | -5.07 | – |
| CCOC(=O)c1sc(NC(=O)c2ccccc2F)c(C(N)=O)c1C | 7.14 | – |
| CS(=O)(=O)c1ccc2nc(NC(=O)CCS(=O)(=O)c3ccccc3)sc2c1 | 11.9 | – |
| CNc1ccccc(C(=O)/C=C/c2ccccc2OC)c1=O | 0.226 | – |
| CCOC(=O)c1ccccc1N/C=C/C(=O)c1cccs1 | -4.29 | – |

| SMILES | activity change, negative = cytotoxicity [%] | Potency |
| --- | --- | --- |
| COc1ccc(C=O)cc1OS(=O)(=O)c1ccccc1[N+](=O)[O-] | 3.78 | – |
| Cc1cccc(NC(=O)Nc2ccccc2[N+](=O)[O-])n1 | 5.2 | – |
| Cc1csc(NC(=O)/C=C/c2ccco2)n1 | 6.19 | – |
| O=c1c2ccccc2oc2cc(Br)ccc12 | -0.78 | – |
| COc1ccccc1Nc1nc2ccccc2n2cnnc12 | 7.57 | – |
| N#Cc1cnc2cc(-c3ccccc3)nn2c1N | 9.63 | – |
| COc1ccc2[nH]c3c(NCc4ccco4)ncnc3c2c1 | -2.65 | – |
| O=C(NC(=S)Nc1ccccc1O)c1ccccc1Cl | 8.07 | – |
| COc1ccc(/C(N)=N/OC(=O)c2cccc([N+](=O)[O-])c2)cc1 | -1.04 | – |
| O=C(NC(=S)Nc1nc(-c2ccccc2)cs1)c1cccs1 | 0.308 | – |
| N#C/C(=C(/O)c1ccco1)c1nc2ccccc2[nH]1 | -1.76 | – |
| COc1ccccc1C=Cc1ccnc2ccccc12 | 1.67 | – |
| S=c1[nH]nc(-c2ccco2)n1/N=C/c1cccc(Cl)c1Cl | 3.26 | – |
| Cc1sc2c(c1C)C(=O)NC(c1ccccc1F)N2 (centres undefined) | 5.03 | – |
| Cc1ccc(S(=O)(=O)c2nc(S(C)(=O)=O)sc2N2CCC(C)CC2)cc1 | -3.41 | – |
| CCc1c(C)sc(NC(=O)c2ccco2)c1C#N | 12.1 | – |
| Fc1ccc2nc(Nc3nc4c(F)cc(F)cc4s3)sc2c1 | -20.6 | – |
| Cc1cc(=O)oc2c(C(=O)/C=C\c3cccs3)c(O)ccc12 | -9.76 | – |
| CS(=O)(=O)Nc1ccc(C(=O)Nc2cccc([N+](=O)[O-])c2)cc1 | -7.34 | – |
| CCn1c(SCC(=O)N/N=C/C=C/c2ccco2)nc2ccccc21 | -2.98 | – |

| SMILES | activity change, negative = cytotoxicity [%] | Potency |
| --- | --- | --- |
| O=C(Nc1nnc(-c2cccs2)s1)c1cccc(F)c1 | 7.96 | – |
| Cn1c(SCC(=O)N/N=C/C=C\c2ccco2)nc2ccccc21 | 2.39 | – |
| O=C(Nc1cccc([N+](=O)[O-])c1)c1[nH]ncc1Cl | -11.2 | – |
| Cc1nn(-c2ccc3ccccc3c2)c(=O)c2ccccc12 | 4.52 | – |
| O=C1C(Cl)=C(Nc2ccccc2)C(=O)c2ccccc21 | – | 16.4 µM (active) |
| Cn1cnnc1Sc1ccc(/C=C/C(=O)c2ccc(O)cc2)cc1[N+](=O)[O-] | -12.4 | – |
| c1ccc(C2=Nn3c(nnc3-c3ccco3)SC2)cc1 | 6.11 | – |
| CC1(C)CC[C@]2(C(=O)n3ccnc3)CC[C@]3(C)[C@H](C(=O)C=C4[C@@]5(C)C=C(C#N)C(=O)C(C)(C)[C@@H]5CC[C@]43C)[C@@H]2C1 | – | 8.2 µM (active) |
| O=C(Nc1nccc(-c2cccs2)n1)c1cccs1 | -1.81 | – |
| CCOc1ccccc1NC(=S)NC(=O)c1ccco1 | -1.64 | – |
| CCOC(=O)c1c(-c2ccco2)csc1NC(=O)CSc1nnc(N)s1 | -11.5 | – |
| Cc1ccccc1NC(=O)/C(C#N)=C/c1ccsc1 | 0.178 | – |
| O=C(Nc1ccc(F)cc1)c1nsc(Cl)c1Cl | 1.43 | – |
| N/C(=N\OC(=O)c1cc(Cl)ccc1Cl)c1cccnc1 | -4.62 | – |
| Clc1ccccc1C=NNc1ccccn1 | 0.451 | – |
| Cc1[nH]c2ccccc2c1N=Nc1ccccc1F | -1.48 | – |
| Brc1ccccc1/C=N/Nc1ccccn1 | 2.41 | – |
| c1cncc(-c2noc(-c3cccc4ccccc34)n2)c1 | -0.825 | – |
| COc1ccc(Cl)cc1-c1nc(-c2ccncc2)no1 | 0.603 | – |
